# WT yeast gro inh: growth inhibition of WT strain, primary screen, mitochondrial fusion inhibitor project, WT and mutant strains, chemical genetic; mitochondrial fusion phenotypic screen; inhibition, % at 10 µM; 190,000 compounds, 2.1% hits; AID 1362, 2008; in the data active = inhibition above about 58%; tested in S. cerevisiae
# Lmaj promast: Leishmania major promastigote growth inhibition, primary screen; Leishmania major promastigotes, resazurin fluorescence viability; inhibition, % at 10 µM; 200,000 compounds, 9% hits; AID 1063, 2008; in the data active = inhibition above about 50%;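 note: promastigotes grown with compound for 44 hours at 28 °C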
# KCC2 mod: KCC2 cotransporter modulators, thallium flux, primary screen, cell-based, HEK293 KCC2, FluoZin-2 fluorescence, MLSMR | 190,000 compounds, 2.2% hits | KCC2 cells, thallium flux FluoZin-2 fluorescence | AID 1456, 2008 | B-score of Tl+ flux slope (higher = more flux/activation; lower = inhibition) at 10 µM | Solute carrier family 12 member 5 (Homo sapiens), Q9H2X9;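 active = thallium flux slope and its plate-corrected score both differing from the plate sample mean at a set confidence after two filtering rounds, in either direction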;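 note: slope of fluorescence scaled to starting intensity during 10 to 20 s after thallium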
# ROMK mod: ROMK potassium channel modulators, primary screen, cell-based, thallium flux, MLSMR library | B-score at 10 µM | Tet-inducible ROMK, thallium flux fluorescence; actives lie on both sides | 130,000 compounds, 2% hits | ATP-sensitive inward rectifier potassium channel 1 (Homo sapiens), P48048;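 active = signal ratio slope over the read window, or its plate-corrected B-score, at least 3 SD from the plate mean, either direction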;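 note: B-score of the F/F0 ratio slope over 7 to 12 s after thallium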
# Target sequence (P48048 whole entry, looked up): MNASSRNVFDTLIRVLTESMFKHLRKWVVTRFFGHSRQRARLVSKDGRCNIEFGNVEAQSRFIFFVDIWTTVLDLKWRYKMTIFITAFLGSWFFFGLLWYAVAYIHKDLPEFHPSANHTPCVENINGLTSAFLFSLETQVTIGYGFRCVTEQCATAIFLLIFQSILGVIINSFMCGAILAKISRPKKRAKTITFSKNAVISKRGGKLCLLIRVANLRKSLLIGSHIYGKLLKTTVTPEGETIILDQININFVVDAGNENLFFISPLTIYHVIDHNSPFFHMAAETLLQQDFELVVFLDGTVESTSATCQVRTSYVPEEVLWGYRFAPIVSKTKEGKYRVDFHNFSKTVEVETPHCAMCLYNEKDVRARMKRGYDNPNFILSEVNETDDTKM
# m-calpain inh: inhibitors of pig calpain II, primary screen, biochemical, fluorogenic peptide substrate, 1536-well | inhibition, % at 16 µM | purified calpain II, 30 min | AID 1236, 2008 | 220,000 compounds, 0.37% hits;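 active = inhibition above about 50%, limit read from the data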
# KCC2 secondary: KCC2 modulators in sodium-free buffer, confirmation, cell-based, HEK293 KCC2, thallium flux, secondary assay; shares compounds with KCC2 mod; normalised thallium flux (F/F0 slope) at 10 µM; 3,700 compounds, 15% hits; AID 1713, 2009; FluoZin2 fluorescence; hits give high values;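 active = thallium flux slope above the same plate's solvent-only control mean plus 3 SD; inconclusive = the two replicate wells disagree; inactive = no significant difference from solvent-only control wells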
# KCC2 bumet counter: thallium flux persisting under bumetanide in KCC2 cells, confirmation, counter-screen for KCC2 modulator project, cell-based, HEK293 KCC2, FluoZin2, secondary assay 3. shares compounds with KCC2 mod. HEK293-KCC2 + bumetanide/ouabain; hits give high values. normalized thallium flux at 10 µM. 3,700 compounds, 49% hits;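 active = thallium entry rate above the same plate's blocked-transporter control wells by more than 3 SD; inconclusive = the two repeat wells disagree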;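 note: raw slope of fluorescence over initial fluorescence between 10 and 20 s after thallium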
# KCC2 sec2: KCC2 modulators without ouabain present, confirmation, cell-based, HEK293 KCC2, thallium flux, FluoZin2, secondary assay 2 | shares compounds with KCC2 mod | thallium flux FluoZin2 fluorescence; actives lie on both sides; F/F0 rise rate, 10–20 s post-thallium | normalized thallium flux at 10 µM | 3,700 compounds, 23% hits | AID 1715, 2009;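 active = thallium flux slope more than 3 SD above or below the plate's solvent-only control mean, mostly below; inconclusive = the two repeat wells disagreed; inactive = no significant shift from solvent-only controls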;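 note: raw slope with 0.1% DMSO as baseline and bumetanide as block control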
# HEK counter1: thallium flux modulation in parental HEK cells, confirmation, counter-screen for KCC2 modulator project, cell-based, counterscreen 1; shares compounds with KCC2 mod; HEK293 parental cells, thallium flux FluoZin2, ouabain; baseline-ratio fluorescence slope, 10–20 s after thallium; thallium flux rate (normalised fluorescence) at 10 µM; 3,700 compounds, 46% hits;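 active = thallium flux rate significantly above the same plate's solvent-only control wells, beyond their mean plus 3 SD; inconclusive = the two replicate wells gave conflicting results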
# KCC2 ouabain: KCC2 inhibitors and activators, ouabain retest, confirmation, HEK-KCC2 cells; shares compounds with KCC2 mod; HEK293-KCC2, thallium flux FluoZin2 fluorescence; bidirectional: low = inhibitor, high = activator; raw Tl+ flux slope (below DMSO = inhibition, above = activation) at 10 µM; 3,700 compounds, 48% hits; AID 1717, 2009;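 active = thallium flux slope beyond 3 SD from same-plate DMSO control mean in most replicates, usually higher, sometimes lower; inconclusive = repeat tests gave conflicting results; inactive = no significant difference from controls in most replicates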;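 note: slope of initial-normalized fluorescence between seconds 10 and 20 after thallium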
# HEK counter2: native HEK Tl+ uptake effects, second counter-screen – HEK cells, counterscreen 2, counter-screen for KCC2 modulator project, confirmation. thallium flux slope at 10 µM. 3,700 compounds, 33% hits. HEK293 parental, thallium flux FluoZin-2 fluorescence slope. shares compounds with KCC2 mod;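 active = thallium flux slope above the same plate's solvent-control mean plus 3 SD in both duplicate wells; inconclusive = duplicate wells that disagreed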;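 note: run without ouabain in cells lacking the KCC2 cotransporter; slope of fluorescence scaled to its starting value between 10 and 20 s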
# An asterisk follows results filed as active; ? = inconclusive; . = no result shown. This is a sample that favours compounds with a hit; in the whole collection about 12% have one here.
SMILES,WT yeast gro inh,Lmaj promast,KCC2 mod,ROMK mod,m-calpain inh,KCC2 secondary,KCC2 bumet counter,KCC2 sec2,HEK counter1,KCC2 ouabain,HEK counter2
COc1ccc(OC)c(S(=O)(=O)Nc2cnc3ccccc3c2)c1,18,1,-5.6*,.,22,0.0068,0.0048,0.031,0.0081,0.019,0.011
C=CCN(CC=C)C(=S)NC(=O)Cc1cccc2ccccc12,65*,-8,.,.,-41,0.043*,0.15*,0.061*,0.1*,0.13*,0.054*
Cc1cc(C)n(C(=O)CCCn2nc(C)c([N+](=O)[O-])c2C)n1,-4,22,-0.51,.,-20,.,.,.,.,.,.
CCn1c(SCC(=O)Nc2cc(C)nn2-c2ccccc2)nnc1-c1cccs1,.,.,0.37,0.41,-6,.,.,.,.,.,.
CC(=O)N1CCC(N(CCN2CCOCC2)C(=S)Nc2ccc(C)cc2C)CC1,0,-1,-0.51,-0.31,13,.,.,.,.,.,.
O=C1NC(=S)N(C(=O)c2ccc(F)cc2)/C1=C/c1ccccc1,38,0,26*,-1.9,1,0.021*,0.082*,?,0.078*,0.056*,0.032*
Cc1cccc(NC(=S)N/N=C(\c2ccccc2)C(C)C)c1,73*,22,33*,-0.14,25,0.0059,0.06*,0.05*,0.04*,0.055*,0.036*
CCN(CC)c1ccc(NC(=O)c2ccccc2F)cc1,-14,9,-6.2*,.,-46,0.017,?,0.029,0.0072,0.014,0.0095
COc1ccc(OC)c(NC(=O)C(=O)NNC(=O)c2cccs2)c1,3,-6,9.9*,.,-8,0.015*,0.063*,0.034,0.022*,0.04*,0.015*
Cc1cccc(C)c1Nc1nnc(SCC(=O)Nc2ncc(C(F)(F)F)cc2Cl)s1,20,-2,-6.5*,-1,6,0.0057*,0.0069,0.025*,?,0.014*,0.0093
COc1ccc(N(C)S(=O)(=O)c2ccc(Cl)c(C(=O)NCCc3ccc(Cl)cc3)c2)cc1,33,32,-6.1*,-1,23,0.013,0.0031,0.018*,0.0054*,0.0095*,0.0086
O=C(CN1CCCC1)Nc1ccc([N+](=O)[O-])cc1Cl,-7,-3,-0.41,0.18,-25,.,.,.,.,.,.
O=C(CN1C(=O)C2C3C=CC(C3)C2C1=O)NCCN1CCCc2ccccc21 (centres undefined),7,-5,4.5*,.,-44,0.0076,0.006,0.031,0.0069,0.021,0.0096
COc1ccc(NC(=O)COC(=O)c2ccc(S(=O)(=O)N(C)c3ccccc3OC)cc2)cc1OC,-3,27,-0.72,-0.6,-17,.,.,.,.,.,.
O=C(NC1CCCCCC1)c1ccc[nH]c1=S,3,15,12*,0.3,-17,0.013*,0.039*,0.029,0.016*,0.038*,0.011*
Cc1onc(-c2ccccc2)c1C(=O)NNC(=S)NC(=O)c1ccc2c(c1)OCO2,.,.,16*,.,-36,0.014*,0.034*,0.036,?,0.03*,?
CCOC(=O)C1(CC2CCCCO2)CCN(C(=O)Nc2ccc(C)c(C)c2)CC1 (centres undefined),13,27,-0.95,-1,49,.,.,.,.,.,.
Cc1cc(C)c(C#N)c(OCC(=O)c2ccccc2)n1,-8,5,-0.62,-0.7,14,0.018,0.0049,?,0.0073,0.015,0.01
O=C(NC(=S)Nc1ccc2c(c1)OCCO2)c1ccc(F)cc1Cl,-2,-9,16*,-0.081,8,0.0099,0.022*,0.033,0.012*,?,0.011
CC(C)OC(=O)c1nn2c(C(F)(F)F)cc(-c3ccc(Br)o3)nc2c1Br,4,1,.,-0.55,-58,0.0095,0.0066,0.032,0.0071,0.02,0.011
CC(O)c1nc2ccccc2n1CCCCOc1ccccc1 (centres undefined),3,1,-1.1,-1.7,-30,.,.,.,.,.,.
Cc1oc2nc(SCC(=O)N3CCCCC3)nc(N)c2c1C,-2,2,0.29,0.013,19,.,.,.,.,.,.
COc1cccc(CNc2cc(CSc3ccc(Cl)cc3)nc(C)n2)c1,44,30,.,-1.1,31,0.0074,0.0032*,0.03,?,0.018,0.0094
CCO[C@H]1OC(C(=O)N2CCN(Cc3ccc4c(c3)OCO4)CC2)=C[C@@H](c2ccc(Br)cc2)[C@@H]1CCCO,35,44,-0.69,.,-3,.,.,.,.,.,.
COc1ccccc1CNC(=O)CSc1ccc(-c2ccccn2)nn1,6,0,-0.85,-0.66,16,.,.,.,.,.,.
SMILES,WT yeast gro inh,Lmaj promast,KCC2 mod,ROMK mod,m-calpain inh,KCC2 secondary,KCC2 bumet counter,KCC2 sec2,HEK counter1,KCC2 ouabain,HEK counter2
Cc1cc(N/N=C/c2cccc(Cl)c2)nc(-n2nc(C)cc2C)n1,.,.,.,.,-45,.,.,.,.,.,.
CCCCC(=O)Nc1ccc(NC(=S)NC(=O)c2ccco2)cc1OC,.,.,13*,.,7,0.022*,0.047*,?,0.02*,0.026*,0.022*
CCC(C)(C)n1nnnc1C(c1ccc2ncccc2c1)N1CCN(c2nc3ccccc3s2)CC1 (centres undefined),47,18,.,.,-176,0.0085,0.0062,0.031,0.007,0.016*,0.011
Cc1ccc(-c2nc3sc4c(c3c(=O)n2N)CCCC4)cc1,-1,0,.,1.6,-64,.,.,.,.,.,.
S=C(Nc1ccccc1)c1nc2ccccc2s1,17,1,9.7*,-0.27,2,0.0069,0.013*,0.032,0.013*,?,0.014*
CCN(Cc1ccccc1)c1ccc(/C=C(\C#N)c2ccccn2)cc1,11,1,-1.4,.,12,.,.,.,.,.,.
O=C(NNc1nc2c(F)cccc2s1)C1COc2ccccc2O1 (centres undefined),-12,1,10*,-0.23,-8,0.0078,0.037*,0.047*,0.035*,0.038*,0.03*
CCOc1ccc2nc(N3C(=O)CNC3=S)sc2c1,.,.,10*,-0.53,16,0.014*,0.031*,0.031,0.014*,0.026*,0.012*

# Screening data as filed in PubChem BioAssay.
